In ChEMBL document CHEMBL4513216, “Probing the Open Global Health Chemical Diversity Library for Multistage-Active Starting Points for Next-Generation Antimalarials” (ACS Infect Dis, 2020):
Out of some 69,000 compounds screened, about 8,600 (12%) showed an effect of 50% or more. This excerpt belongs to a sample that is enriched for strong results.

These compounds were tested on Plasmodium berghei (assay: Screen against P. berghei liver stage (PbLuc), transformed with Luciferase, at 10uM). Details: tested at 10 uM.
Assay type: functional, HepG2
With `Cc1ocnc1C(=O)N(C)[C@@H]1CCC[C@@H](N2CCCC2)[C@@H]1O` the INHIBITION was 39.3%.
In the case of `Cc1cnn(CCNCC(=O)N(C)C(C)c2ccccc2)c1` (stereo unspecified), the INHIBITION is reported as 19.7%.
Compound `Cc1noc(C)c1CNC(=O)Nc1ccc(N2CCSCC2)cc1` has an INHIBITION of 7.93%.
`CCCSCC(=O)NCc1cccc(CN(C)CC)c1` was tested, and the INHIBITION was 39.8%.
In the case of `CCC[C@H]1CN(c2nc(CO)cs2)C[C@@H]1NC(=O)C1(COC)CC1`, the INHIBITION is reported as 69.7%.
For `COc1cc(CNCc2c(C)nn(CC(C)C)c2N(C)C)ccn1`, the INHIBITION was 77.1%.
For `O=C(c1cnc(C2CC2)nc1)N1CCCC(c2nccs2)C1` (stereo unspecified), the INHIBITION was 52%.
Compound `O=c1[nH]c2ccccc2cc1CNCCCN1CCOCC1` has an INHIBITION of 36.4%.
In the case of `Cc1occc1C(=O)N1CCc2c(CNS(C)(=O)=O)cncc2C1`, the INHIBITION is reported as 6.55%.
In the case of `CCOc1ccc(Cl)cc1C1CCCN1` (stereo unspecified), the INHIBITION is reported as 18.2%.
`O=C(c1cc[nH]n1)N1CCCC(c2cc(C(F)(F)F)[nH]n2)C1` (stereo unspecified) was tested, and the INHIBITION was 25.1%.
`Cc1ccc(CN(CC(=O)NCC2CCOC2)c2ccc(F)cc2)o1` (stereo unspecified) was tested, and the INHIBITION was 7.39%.
`O=C(Nc1cccc(CNCc2ccsc2)c1)C1CC1` was tested, and the INHIBITION was 21.8%.
With `c1cc(CN2CCCC3(COCCN(Cc4c[nH]nn4)C3)C2)cs1` (stereo unspecified) the INHIBITION was -4.88%.
Work on `CNC(=O)NCC(=O)N1CCCC1Cc1cccc(F)c1` (stereo unspecified) yielded an INHIBITION of 10.6%.
With `Cc1ccc(C(NCC(=O)N2CCNC(=O)C2)c2ccccc2)cc1` (stereo unspecified) the INHIBITION was 29.4%.
`CCCc1n[nH]c(C2CN(C(=O)CCCn3cccn3)CCO2)n1` (stereo unspecified) was tested, and the INHIBITION was 1.81%.
In the case of `O=C(c1ccccn1)N1CCN(c2ccc(-c3cccnc3)nn2)CC1`, the INHIBITION is reported as 21.6%.
Work on `CC(C)C(=O)N1CCN(CCOc2cccc(C#N)c2)CC1` yielded an INHIBITION of 39.2%.
Compound `Cc1cc(C(=O)NCC(C)N2CCc3ccccc32)no1` (stereo unspecified) has an INHIBITION of 21.8%.
Compound `Nc1cc2c(nn1)CCN(C(=O)c1cccc3c1OCCO3)C2` has an INHIBITION of 44.2%.
For `CCN(Cc1noc(CC(C)C)n1)Cc1cc2ccc(F)cc2[nH]c1=O`, the INHIBITION was -7.65%.
Work on `Cc1ocnc1C(=O)N1CCN(CCOc2ccccc2)CC1` yielded an INHIBITION of 37.6%.
`CN1CC(=O)N(c2ccccc2)CC12CCN(CC1CCOCC1)C2` (stereo unspecified) showed an INHIBITION of -11.2%.
`COc1ccc(NC(C)C(=O)NCCc2cccs2)cc1F` (stereo unspecified) gave an INHIBITION of 38.5%.
Work on `Cc1ccc(C)c(CSc2nnc(C(N)C(C)C)o2)c1` (stereo unspecified) yielded an INHIBITION of 21.8%.
In the case of `Cc1cccc(CN2C[C@@H](C)[C@@]3(CCN(CC(=O)N(C)C)C3=O)C2)c1`, the INHIBITION is reported as 2.58%.
Compound `O=C(NCCNc1ccc(C(F)(F)F)cn1)c1ccc(F)cc1Cl` has an INHIBITION of 3.73%.
`CNC(=O)C1CCCN(C(=O)c2ccccc2-n2cc(CN)cn2)C1` (stereo unspecified) was tested, and the INHIBITION was 1.62%.
`O=C(c1ccccc1)N1C[C@H]2CC[C@@H](C1)N(Cc1cc(F)ccc1Cl)C2` was tested, and the INHIBITION was 25%.
For `CC(=O)N(Cc1ncc(C(C)C)o1)C1CCN(CCn2cncn2)C1` (stereo unspecified), the INHIBITION was -13.2335%.
`COc1cccc(CN2CC(O)CN(C(=O)C(C)(C)C)CC2=O)c1OC` (stereo unspecified) showed an INHIBITION of 58.5%.
For `Cc1cc(C)cc(CN2C[C@H]3COC[C@H](N4CCN(C)CC4)[C@H]3C2)c1`, the INHIBITION was 47.4%.
`CCCNC(=O)CSCc1ccc(S(=O)(=O)N(C)C)o1` gave an INHIBITION of 53.7%.
`CC(C)c1nn(C)c(N(C)C)c1CNCc1ccc(CO)c(F)c1` was tested, and the INHIBITION was 23.7%.
With `COc1cccc(COCC(=O)N2CCCN(CC(N)=O)CC2)c1` the INHIBITION was -101%.
For `O=C(OC1CCC1)c1ncccc1C(F)(F)F`, the INHIBITION was 42.8%.
`O=C(CN1CC(c2nc(-c3cccs3)no2)C1)NCC1CCCO1` (stereo unspecified) showed an INHIBITION of 32.1%.
`COc1ccnc(CN2CCCC(CCc3ccc(F)cc3)C2)c1OC` (stereo unspecified) gave an INHIBITION of 94.8%.
With `CCC(=O)NC1CCCN(C(=O)Nc2cc(-c3ccccc3)on2)C1` (stereo unspecified) the INHIBITION was 52.6%.
In the case of `O=C(CCO)N1C[C@@H]2CC[C@H]1CN(C1Cc3ccccc3C1)C2`, the INHIBITION is reported as -43.5%.
In the case of `O=C(Nc1ccccc1-c1ccccc1)N1C[C@@H]2CNC[C@]2(C(=O)O)C1`, the INHIBITION is reported as 55.4%.
With `Cc1cccc(N(CCC(N)=O)C(=O)c2cnccn2)c1` the INHIBITION was 12.9%.
`CCn1cc(-n2cc3nc(N4CCN(C)CC4)[nH]cc-3c2=O)cn1` showed an INHIBITION of -5.53%.
`C=C(C)COc1ccccc1CNCCc1c[nH]cn1` was tested, and the INHIBITION was 21.7%.
For `CCOCC1CN(Cc2cccc(C#N)c2)Cc2nccn2C1` (stereo unspecified), the INHIBITION was 41.8%.
`Cc1ncc(CN2CCc3c(nc4cc(C5CC5)nn4c3O)C2)n1C` was tested, and the INHIBITION was 47.1%.
For `CC(C)CC(NC(=O)CSc1ccc(F)c(Cl)c1)C(=O)O` (stereo unspecified), the INHIBITION was 75.8%.
`CN(C)c1ccc(CNC(=O)NCCc2ccccn2)cn1` showed an INHIBITION of -22.9%.
In the case of `COc1ccc(C)cc1CN(CC(N)=O)C(C)C`, the INHIBITION is reported as -4.63%.
`CC(C)COc1cncc(NCCc2nnc3ccccn23)n1` showed an INHIBITION of 55.4%.
`O=S1(=O)NCC2(CCCN(Cc3cccnc3)C2)Oc2ncccc21` (stereo unspecified) gave an INHIBITION of 40.8%.
For `COc1cc2nc3n(c(=O)c2cc1OC)CCN(C(=O)C1CC1)CC3`, the INHIBITION was 35.2%.
For `COCCN(C)C[C@@H]1CN(Cc2ccnc3ccccc23)C[C@@H]1CO`, the INHIBITION was 17.5%.
`O=C(Nc1cccnc1)[C@H]1C[C@H]2CN(C(=O)NC3CCCC3)C[C@@H]1O2` showed an INHIBITION of 9.67%.
`CN1CCCC1c1cncc(C(=O)NCc2ccccc2)n1` (stereo unspecified) gave an INHIBITION of 40.6%.
`Cn1cc(-c2cnc(-c3ccnn3C)nc2)cc1C(=O)NC1CC1` gave an INHIBITION of 24.6%.
Work on `CSCC(C)(O)CNS(=O)(=O)Cc1ccc(F)cc1` (stereo unspecified) yielded an INHIBITION of 33.7%.
For `COc1cc(OC)cc(C(=O)Nc2ncnc3c2CCC3)c1`, the INHIBITION was 52.4%.
In the case of `Cc1ccc(CNC(=O)CN2CCN(CC(O)c3ccco3)CC2)cc1` (stereo unspecified), the INHIBITION is reported as -1.58%.
`CCc1cc(N2CCC(NCCc3nc(C)c(C)s3)CC2)nc(C)n1` gave an INHIBITION of 30.3%.
Work on `O=C(c1[nH]nc(C2CC2)c1Cl)N1CCN(C2CC2)CC1` yielded an INHIBITION of 8.13%.
Compound `Cc1ccc(C(=O)N2CCc3ncnc(-c4cnn(C)c4)c3CC2)cn1` has an INHIBITION of -64.6%.
Compound `CCOc1c(F)cccc1C(=O)N(CC)C(C)c1ccncc1` (stereo unspecified) has an INHIBITION of 31.2%.
`Cc1cccc(CN2CCN(c3ncnc4[nH]cnc34)CC2CCO)n1` (stereo unspecified) was tested, and the INHIBITION was 47.2%.
In the case of `O=C(NCc1nn(-c2ccccc2)c2c1CCC2)NC1CC1`, the INHIBITION is reported as 30.2%.
With `CC(C)N(CCO)C(=O)C1CCC(=O)N(CCc2cccc(F)c2)C1` (stereo unspecified) the INHIBITION was 56.6%.
Compound `CNC(=O)CCS(=O)(=O)Cc1cc(Cl)c2c(c1)OCCCO2` has an INHIBITION of -11.4%.
Compound `Cn1[nH]c(C2CCC2)c(-c2ccc3c(c2)OCO3)c1=N` has an INHIBITION of 64.7%.
`COCCCSc1ccc(NCc2scnc2C)cc1` showed an INHIBITION of 95.4%.
Compound `O=C(NCC(F)F)c1cnc(C2CCCN2)cn1` (stereo unspecified) has an INHIBITION of 61.05%.
